High-throughput results: PubChem BioAssay, several laboratories
PP1 counter – PP1-alpha (human) inhibition in PP5 counter-screen; inhibition, % at 6.7 µM; AID 2235; purified PP1alpha, OMFP fluorescence; 320,000 compounds, 0.9% hits; P62136;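 active = inhibition above the mean inhibition of all tested compounds plus 3 SD, computed separately for each screening campaign, cut at about 15% in these data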
Beta apoptosis – beta cell apoptosis inhibition; AID 435005; protection from apoptosis, % (test concentration not listed); INS-1E cytokine-induced death, ATP luminescence, 48 h; percent of positive-control rescue, neutral wells zero; 300,000 compounds, 0.8% hits;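 active = Every replicate reaches about 75%, or at least half do and their mean reaches it too, limit read from the data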;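 note: higher means more ATP so stronger rescue from cytokine killing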
CSC inhib – blocks cancer stem cells. inhibition, % at 7.5 µM. AID 2717. cancer stem cell-like cells viability, luminescence. 300,000 compounds, 1.1% hits; in the data active = inhibition above about 75%; tested in HMLE shEcad cells
SKKanGAS inh – SKKanGAS growth inhibition. 300,000 compounds, 1.3% hits. inhibition, % at 7.5 µM. S. pyogenes SKKanGAS, kanamycin growth, BacTiter-Glo, 6 h. AID 1662;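 active = mean replicate score, as percent of positive control median, at least 50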;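 note: strain carries kanamycin resistance gene driven by streptokinase promoter and grows in 40 µg/ml kanamycin; loss of luminescence reflects streptokinase promoter inhibition or plain growth inhibition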
PP5 inh – inhibitors of human protein phosphatase 5 (PP5); AID 1987; P53041; 320,000 compounds, 0.18% hits; purified PP5c, OMFP substrate fluorescence; inhibition, % at 6.7 µM;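 active = inhibition above the campaign's mean inhibition across all tested compounds plus 3 SD, cut at about 9.5% in these data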
Target sequence (P53041 whole entry, looked up): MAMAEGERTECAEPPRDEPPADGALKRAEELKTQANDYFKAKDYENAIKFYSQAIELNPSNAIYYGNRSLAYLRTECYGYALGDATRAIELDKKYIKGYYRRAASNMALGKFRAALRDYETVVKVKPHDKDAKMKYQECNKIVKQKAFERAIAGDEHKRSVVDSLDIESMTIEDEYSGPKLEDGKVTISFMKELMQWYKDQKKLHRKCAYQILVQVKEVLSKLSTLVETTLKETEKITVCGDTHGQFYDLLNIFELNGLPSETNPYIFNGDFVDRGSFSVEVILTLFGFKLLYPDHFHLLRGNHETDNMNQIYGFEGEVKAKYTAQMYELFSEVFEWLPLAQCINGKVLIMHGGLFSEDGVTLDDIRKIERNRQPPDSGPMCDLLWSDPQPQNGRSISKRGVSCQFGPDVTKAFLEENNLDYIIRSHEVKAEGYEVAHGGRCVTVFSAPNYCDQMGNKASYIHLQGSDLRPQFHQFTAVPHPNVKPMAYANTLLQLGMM
PP1 confirm – confirmation of human PP1 phosphatase inhibitors; shares compounds with PP1 counter; purified PP1alpha, OMFP substrate fluorescence; AID 2358; 1,900 compounds, 52% hits; inhibition, % at 6.7 µM;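 active = mean PP1 inhibition above a set limit taken from the earlier primary screen, cut at about 15% in these data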
PP5 counter – inhibits human PP5 phosphatase in PP1 counter-screen; shares compounds with PP1 counter; AID 2360; purified PP5c, OMFP fluorescence; inhibition, % at 6.7 µM; 1,900 compounds, 4% hits;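 active = mean PP5 inhibition over triplicate wells above about 9.5% taken from the earlier PP1 screen, limit read from the data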
Of the large screens only hits and unclear results are named; the others gave an inactive call (follow-up assays come after a bar, where shown). Most compounds without a hit are left out; they make up all but 3.1% or so of the library.

O=C(NNC(=O)c1cc2cc3ccccc3nc2s1)c1ccc(F)cc1	PP1 counter 24.2 | PP1 confirm inactive | PP5 counter inactive
O=C1C(Cc2ccccc2)Nc2ncnc(N3CCc4ccccc4C3)c2N1Cc1ccc(Cl)cc1 (stereo not given)	PP1 counter 24 | PP1 confirm 20 | PP5 counter inactive
CCc1ccc(S(=O)(=O)/N=C2\C=CC(=O)c3ccccc32)cc1	none (no result: SKKanGAS inh)
O=c1[nH]n2c(=O)c3c([nH]c2c1N=Nc1cccc(Cl)c1)CCCC3	PP1 counter 36.5 | PP1 confirm 26.1 | PP5 counter inactive
CCc1ccc(Nc2n[n+](-c3ccccc3)c(-c3ccc(OC)c(Br)c3)s2)cc1	PP1 counter 20.2 | PP1 confirm inactive | PP5 counter inactive
O=S(=O)(NC1CC1)c1ccc(S(=O)(=O)N(Cc2ccccn2)C2CC2)cc1	none
O=[N+]([O-])c1ccc(N2N=C(c3ccco3)CC2c2ccccc2)cc1 (stereo not given)	PP1 counter 19.1 | PP1 confirm inactive | PP5 counter inactive
O=C(Nc1nc(-c2ccccn2)cs1)c1ccc(-c2ccccc2F)o1	PP1 counter 20 (no result: CSC inhib, SKKanGAS inh) | PP1 confirm 30 | PP5 counter 12
CCOc1ccccc1C(=O)NC(C(=O)N(C)Cc1ccc2c(c1)OCO2)C(C)C (stereo not given)	none (no result: Beta apoptosis, CSC inhib, SKKanGAS inh)
O=C(Nc1cccc(Cl)c1N1CCOCC1)c1ccco1	none
COc1cc(NS(=O)(=O)c2ccc(Nc3nc(-c4ccccn4)cs3)cc2)nc(OC)n1	PP1 counter 63 | PP1 confirm 71 | PP5 counter inactive
Cc1ccccc1NC(=O)N1CCC(NC(=O)C2CCCCC2)CC1	none
COc1cccc(C(=O)Nc2cccc(C(=O)NC3=NN(c4c(Cl)cc(Cl)cc4Cl)C(=O)C3)c2)c1	PP1 counter 29 | PP1 confirm inactive | PP5 counter inactive
CC(=O)c1sc(NC(=O)c2cc(-c3ccccc3)nn2-c2ccccc2)nc1C	none
CCCCCCCCCCn1c2c(c(=N)c3c1CCC3)CCC2	PP1 counter 21, Beta apoptosis 118, CSC inhib 91, SKKanGAS inh inconclusive | PP1 confirm inactive | PP5 counter inactive
CCOC(=O)c1ccccc1NC(=O)COC(=O)CCC1CCCC1	none (no result: CSC inhib, SKKanGAS inh)
CC(=O)c1sc2c(c1OC(=O)c1ccc(Cl)cc1Cl)c(=O)n(-c1ccccc1)c(=S)n2-c1ccccc1	PP1 counter 38 | PP1 confirm inactive | PP5 counter inactive
Cc1cc(N2C(=O)C(O)=C(C(=O)c3ccco3)C2c2ccc(Cl)cc2)no1 (stereo not given)	PP1 counter 20 | PP1 confirm 17 | PP5 counter inactive
O=C(O)c1ccc2ncsc2c1	PP1 counter 18.9 | PP1 confirm 37.4 | PP5 counter inactive
Cc1cc(C)nc(-n2ncc3c2CC(c2ccccc2)CC3=O)n1 (stereo not given)	none
COc1ccc([C@H]2CC(=O)C=C(c3cc(Cl)ccc3C)C2)cc1	none (no result: SKKanGAS inh)
COc1ccc(C(=O)Oc2c(C)occc2=O)cc1OC	none
Cc1cc2c(c(=O)o1)C(c1ccc([N+](=O)[O-])o1)C(C#N)=C(N)O2 (stereo not given)	none
CCC1CCCCN1S(=O)(=O)c1ccc(C(=O)Nc2nnc(-c3cccs3)o2)cc1 (stereo not given)	PP1 counter 40.6 (no result: SKKanGAS inh) | PP1 confirm 33.1 | PP5 counter inactive
Cc1cccc(NC(=O)/C(=C/c2cccc([N+](=O)[O-])c2)NC(=O)c2cccs2)c1	PP1 counter 17.6 | PP1 confirm inactive | PP5 counter inactive
CCc1ccccc1N(CC(=O)NC(C)(C)C)C(=O)CCC(=O)Nc1ccccn1	none (no result: Beta apoptosis)
CC(=O)Oc1ccc(Cl)cc1/C=C/c1ccc2ccccc2n1	none
CCCCSc1nc(C)cc(SCC(=O)N/N=C/c2cccc(OC)c2O)n1	PP1 counter 21, CSC inhib inconclusive, SKKanGAS inh 70 | PP1 confirm inactive | PP5 counter inactive
CCCCCCSc1cccc(-c2nc3cc(C)ccn3c2NCc2ccccc2)c1	PP1 counter 19 | PP1 confirm inactive | PP5 counter inactive
O=C(O)c1cc(-c2cccs2)nn1-c1ccc(F)cc1	PP1 counter 19.1 | PP1 confirm 17.5 | PP5 counter inactive
